PNC inhibitor – inhibitors of perinucleolar compartment assembly. activity change (PNC), negative = inhibition, % at 10 µM. PC3M PTB-GFP, PNC prevalence imaging, 16 h; stronger effect = lower value. 3.1% of 140,000 active. AID 2417;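 active = readout at or below -70, meaning at least 70% loss of cells showing the perinucleolar compartment, a nuclear body marking cancer cells; inconclusive = readout between -30 and a set limit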
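Compounds are pinned in duplicate onto adhered PC3M cells stably expressing GFP-tagged PTB and incubated 16 h at 37 C. Cells are then fixed, nuclei stained with Hoechst, and PNC-positive cells counted.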
HPGD block – HPGD (human) dehydrogenase inhibition | P15428 | purified HPGD, NADH fluorescence kinetic, PGE2 substrate | Potency, µM, most hits filed as inhibitors | 4.3% of 150,000 active | AID 894; active = well fitted inhibition curve with a large enough effect, not every such curve was filed as active; inconclusive = small, poorly fitted or top-dose-only effect, or another doubt; inactive = no such curve, though single readings can be large or run the other way
Target sequence (P15428 whole entry, looked up): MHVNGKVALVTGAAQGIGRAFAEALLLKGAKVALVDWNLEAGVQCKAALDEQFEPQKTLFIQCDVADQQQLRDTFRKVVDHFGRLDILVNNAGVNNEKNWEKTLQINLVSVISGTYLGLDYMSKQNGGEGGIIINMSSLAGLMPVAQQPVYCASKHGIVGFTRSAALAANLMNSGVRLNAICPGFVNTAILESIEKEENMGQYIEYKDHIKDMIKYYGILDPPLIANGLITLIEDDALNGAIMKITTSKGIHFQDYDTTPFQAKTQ
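20 nM HPGD preincubated 15 min at room temperature with compound in 50 mM Tris-HCl pH 8, 0.01% Tween 20. Started with 1 mM NAD+ and 30 uM prostaglandin E2; NADH fluorescence (360/450 nm) read 5 times over 30-s intervals, last minus first.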
12-hLO inh – inhibitors of human 12-lipoxygenase (ALOX12) | P18054 | purified 12-hLO, xylenol orange hydroperoxide absorbance | Potency, µM (doses to about 57.1 µM), usual class: inhibitors | 0.12% of 150,000 active | AID 1452; also: nearly all actives have a fitted effect of over 55% in size
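Purified human 12hLO (150 nM final) was preincubated with compounds for 15 min at room temperature in 25 mM Hepes pH 7.0, 0.01% Triton X-100, then reacted with 40 uM arachidonic acid for 30 min. Hydroperoxide was detected with ferrous iron/xylenol orange.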
IMPase Li inh – membrane-permeable IMPase blocker, potentiated with lithium. CHO-M1 cells, IP1 TR-FRET (IP-One), carbachol + lithium. Potency, µM (doses to about 59.4 µM), actives largely listed as inhibitors. 0.35% of 210,000 active. AID 1457;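 also: IP1 builds up when IMPase is blocked and the TR-FRET signal falls; nearly all actives have a fitted effect of over 50% in size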
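CHO-M1, 2000 cells/well, 16–30 h culture; cpd + low Li+, 30 min 37C; lysis with d2-IP1/Eu-anti-IP1 Ab, 10 min RT; TR-FRET 665/620 ratio and 620 channel; AC50 via Hill.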
ALDH1A1 block – inhibitors of human aldehyde dehydrogenase 1A1 | P00352 | Potency, µM (doses to about 75.3 µM), hits mostly inhibitors | 7.3% of 220,000 active | Purified ALDH1A1, NADH fluorescence, propionaldehyde substrate; active = well fitted inhibition curve with a large enough effect, not every such curve was filed as active; inconclusive = small, poorly fitted or top-dose-only effect, or another doubt; inactive = no such curve, though single readings can be large or run the other way
Target sequence (P00352 whole entry, looked up): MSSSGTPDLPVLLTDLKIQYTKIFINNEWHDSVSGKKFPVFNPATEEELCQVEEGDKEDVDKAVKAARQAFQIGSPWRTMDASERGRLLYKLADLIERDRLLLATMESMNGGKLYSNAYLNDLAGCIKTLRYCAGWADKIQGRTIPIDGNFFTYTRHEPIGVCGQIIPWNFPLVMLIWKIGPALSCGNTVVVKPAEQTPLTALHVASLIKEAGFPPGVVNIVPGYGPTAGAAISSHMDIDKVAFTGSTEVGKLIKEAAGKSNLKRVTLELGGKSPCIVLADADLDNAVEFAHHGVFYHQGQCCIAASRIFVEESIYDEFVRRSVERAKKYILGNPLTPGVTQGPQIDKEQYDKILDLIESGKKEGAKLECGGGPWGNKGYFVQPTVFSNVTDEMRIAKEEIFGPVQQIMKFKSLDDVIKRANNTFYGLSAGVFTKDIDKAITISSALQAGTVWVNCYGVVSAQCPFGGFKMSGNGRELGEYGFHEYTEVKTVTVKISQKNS
IMPase inh – membrane-permeable compound that blocks inositol monophosphatase; P97697; CHO-M1 cells, IP1 accumulation, HTRF TR-FRET ratio; inhibition (IP1 accumulation), % at 46.1 µM; 120,000 tested, under 10 active; AID 901; active = well fitted curve in the direction sought with a large enough effect in the signal ratio, not every such curve was filed as active; inconclusive = small, poorly fitted or top-dose-only effect, or a change in a side signal; inactive = no such curve, though single readings can be large or run the other way; the % refers to the signal ratio;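 also: cells stimulated with carbachol in lithium chloride buffer; higher means more IMPase inhibition seen as more IP1 and lower FRET ratio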
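Measured: the HTRF emission ratio (665/620 nm) plus the 620 nm donor channel, each fitted to the Hill equation to give AC50. Cells were CHO-M1 given compounds up to 46 uM and a 30 min carbachol stimulation at 37C.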
A number is an active result; - = inactive; ? = inconclusive; . = no result shown; [ ] = remark or other dose. A selection: hits, their analogues and other compounds. The true share with any hit is near 11%. Unless noted, calls follow the shape of the dose curve; as a rule, active = well fitted curve in the direction sought with a large enough effect; inconclusive = small, poorly fitted or top-dose-only effect, or another doubt; inactive = no such curve, though single readings can be large; an effect the other way counts as inactive or inconclusive.

SMILES	PNC inhibitor	HPGD block	12-hLO inh	IMPase Li inh	ALDH1A1 block	IMPase inh
CCOC(=O)CNc1c(-c2ccc(O)cc2)nc2ccc(Cl)cn12	-	-	-	-	7.1µM	-
COC(=O)C1=C(C)NC(=O)/C1=C\c1cc(C)n(-c2ccccc2F)c1C	.	.	.	-	16µM	.
Cc1ccc(-c2nnc3n2N=C(c2ccc(Br)cc2)CS3)cc1	-105.7	-	-	-	-	-
CC1C/C(=C\c2cccnc2)C(=O)/C(=C/c2cccnc2)C1 (configuration not stated)	-116	-	-	-	-	.
C=CCOC(=O)C1=C(C)NC(SCC(=O)Nc2ccccc2)=C(C#N)C1c1ccco1 (configuration not stated)	-	?	-	-	?	-
CCOC(=O)/C(C#N)=C/c1cccc(C)c1	.	.	.	.	-	.
Cc1ccc(S(=O)(=O)N2CCOCC2)cc1C(=O)N1CCOCC1	-	-	-	-	-	-
CCN(CC)c1ccc(C(=O)N2CCN(Cc3ccccc3)CC2)cc1	-	-	-	-	-	.
Cc1ccc(-n2ncc3c(NCc4ccccn4)ncnc32)c(C)c1	-	12.6µM	-	-	?	-
COc1cc(CN2CCN(c3ccccc3F)CC2)c([N+](=O)[O-])cc1OC	?	-	-	-	28.2µM	.
CCOC(=O)C(=O)N(CC)C1CCS(=O)(=O)C1 (configuration not stated)	.	.	.	.	-	.
CC(NC(=O)/C=C/c1ccc(Br)cc1)c1ccccc1 (configuration not stated)	-84	-	-	-	-	-
CN(C)CCCCl	.	-	-	-	-	.
CC(=O)N1CCCc2cc(S(=O)(=O)Nc3ccc(C)cc3C)ccc21	?	-	-	-	?	.
COc1cccc([C@@H]2Oc3ccc(OC)cc3/C(=N/O[C@@H](C)CN3CCCCc4nc(C)c(C)cc43)[C@@H]2O)c1	.	.	.	.	-[13.5 µM]	.
CCc1ccccc1NC(=O)CSc1nnc(COc2ccccc2Cl)o1	.	.	.	.	.	-
Cc1ccc(N2C(=O)C3C4C=CC(CNC(=S)N5CCN(c6ccccn6)CC5)(O4)C3C2=O)cc1 (configuration not stated)	.	.	.	-	?	.
O=c1c2nnn(Cc3ccc(Cl)cc3)c2ncn1Cc1ccc(F)cc1	-	28µM	-	-	-	-
Cc1ccc(CC2CC(=O)N(Cc3ccco3)C2=O)cc1 (configuration not stated)	-	-	-	-	18.9µM	-
CC1CCN(C(=S)c2ccccc2O)CC1	-	6.3µM	-	-	?	-
O=S(=O)(NC1CCCCC1Sc1ncccn1)c1ccccc1 (configuration not stated)	-	-	-	-	?	.
Cc1ccc([S+](=O)([O-])N(c2ccccc2)[S+](=O)([O-])C(F)(F)F)cc1	.	-	.	-	-	.
Cc1cccc(Oc2nc(CN3CCOCC3)nc3sc4c(c23)CCCC4)c1	-104	-	-	-	?	.
CCOC(=O)[C@]1(C(NC(=O)OC)c2ccco2)CCCC1=O (some centres not stated)	.	.	.	.	-[13.5 µM]	.
COc1cc(/C=N/NC(=O)c2cccc(NC(=O)c3ccccc3Cl)c2)ccc1O	.	.	.	-	12.6µM	.
SMILES	PNC inhibitor	HPGD block	12-hLO inh	IMPase Li inh	ALDH1A1 block	IMPase inh
S=c1[nH]nc(Cc2cccc3ccccc23)o1	?	?	-	-	10µM	.
CC(=O)c1ccc(OC(C)C)c(CSc2nc(O)cc(=O)[nH]2)c1	-	3.5µM	-	-	?	-
Cc1nn(C)cc1CNC(=O)c1cccc(F)c1	-98	-	-	-	-	.
CC#CCN1c2ccccc2[C@]23C[C@@H](C(=O)OC)N(C(=O)CC(C)C)C2=NC(C(=O)OC)=C(C(=O)OC)[C@H]13	.	-	-[11.4 µM]	-	-[13.5 µM]	.
COc1ccc(C(=O)OCCN2CCOCC2)cc1OC	?	.	-	.	-	-
Oc1ccc(Cl)cc1C=Nc1ccccc1Br	-	-	-	-	-	.
O=C(NCc1cccnc1)C1c2ccccc2C(=O)N1C1CCCC1 (configuration not stated)	-108	-	-	-	-	-
CCCCCCN(C(=O)CCCCCN1C(=O)NC(c2ccccc2-c2ccccc2)C(C(=O)OCc2ccccc2)=C1C)C(C(=O)NCCCC)c1ccc(OCC(=O)OC)c(C(=O)OC)c1 (configuration not stated)	.	-	-	-	35.5µM	.
Oc1ccccc1/C=N/Nc1ccnc(SCc2ccccc2)n1	?	28.2µM	-	-	-	.
CN(C)Cc1cc(C(C)(C)C)c(O)c(C(C)(C)C)c1	-	-	-	-	?	-
O=C(CO/N=C/c1ccccc1OC(F)F)NCc1cccs1	-	16µM	-	-	-	.
CCOC(=O)c1c(C)[nH]c(C2=NNC(=Nc3ccccc3)SC2)c1C	-	.	-	.	13µM	-
O=C(CSc1ncn[nH]1)c1ccc2c(c1)OCCO2	?	-	-	-	?	-
O=C(N1CCN(c2ccccn2)CC1)N1c2ccccc2Sc2ccccc21	-84	-	-	-	-	-
CCCc1cc(NC(=O)CCl)n(-c2ccccc2)n1	.	.	.	-	0.891µM	.
Cn1c2ccccc2c2nn(-c3ccccc3)c(=O)cc21	-	-	-	-	13µM	-
CC1CCC(C(C)C)C(=O)C1 (configuration not stated)	.	-	-	-	-	.
O=C(Nc1ccc2c(c1)OC1(CCCC1)O2)C1CC1	-	-	-	-	-	-
COc1ccc(NC(=O)C2C3CCC4C(CCC32)C4(Cl)Cl)cc1 (configuration not stated)	-	-	-	-	-	.
COC(CNC(=O)c1cc(C(=O)c2c(-c3c(Cl)cccc3Cl)noc2C)c[nH]1)OC	-	-	-	-	10µM	-
Cc1nc2c(=O)n(-c3ccc(F)c(Cl)c3)nc(C)c2s1	.	.	.	.	-	.
CC1CC(C)(C)NC(C)c2ccccc21 (configuration not stated)	-	.	-	.	-	-
Cc1nc(SCC(=O)NC(=O)NCc2ccco2)nc(C)c1C	.	.	.	-	-	.
COC(=O)C1CSc2[nH]c(=O)sc2C1c1ccc(OC)c(OC)c1 (configuration not stated)	-	-	-	-	7.9µM	-
Cc1ccc(C(=O)N2CCN(c3ccccc3)CC2)cc1C	-107	-	-	-	?	-
SMILES	PNC inhibitor	HPGD block	12-hLO inh	IMPase Li inh	ALDH1A1 block	IMPase inh
CC(=O)N1CCC2(CCN(Cc3ccccc3)CC2)CC1	.	-	-	-	-	.
COc1ccc(CN(C(=O)c2snc(C(N)=O)c2N)C(C(=O)NC(C)(C)C)c2ccco2)cc1 (configuration not stated)	-101	-	-	-	?	-
Cc1cccc(NC(=O)C2C(c3ccccc3)C2(Cl)Cl)c1 (configuration not stated)	.	.	.	-	25µM	.
CC(=O)O[C@]12CC[N@+]3(C)CCCC[C@@H]3[C-]1Nc1ccccc12	.	-	-[11.4 µM]	-	-[13.5 µM]	.
COc1cccc(-c2nc(NCCN3CCOCC3)c3ccccc3n2)c1	.	.	.	-	-	.
O=C1CCC(C(=O)N(c2ccccc2)C2(C(=O)NC3CCCCC3)CCCCC2)N1 (configuration not stated)	-	.	-	.	7.1µM	-
CN1CCN(c2ncc3nc(-c4cccc(C#N)c4)c(=O)n(C[C@H]4CCCO4)c3n2)CC1	.	.	.	-	?	.
